Measured values reported in PubChem BioAssay.
Activity calls are given as the source filed them.

Legend:
[1] = E. coli DRC41 culture turbidity changes, primary screen, E. coli filamentation inducer project, strain DRC41, OD650, 48 h (AID 1152);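 note: E. coli MC1000 strain DRC41 lacking acrAB efflux pump and sulA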; details: E. coli DRC41 (acrAB sulA), higher = more signal, called active from +8 up or from −8 down
[2] = small-molecule binders of probe aLefty1, primary screen, biochemical, small-molecule microarray, 635/667 nm fluorescence (AID 1153); details: higher = more signal;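 note: score merges spot fluorescence with signal-to-noise ratio from the scanned slide images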
[3] = PSAC antagonists in infected red cells, primary screen, cell-based, P. falciparum Indochina, OD700, 1 h (AID 1154); details: P. falciparum Indochina infected RBC osmotic lysis, higher = more signal, called active from +8 up or from −8 down
[4] = PSAC antagonists in infected red cells, primary screen, cell-based, P. falciparum Indochina, OD700, 2 h (AID 1155);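 note: lysis reports solute entry through the parasite surface anion channel PSAC; channel blockers reduce lysis of infected cells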; details: P. falciparum Indochina infected erythrocytes, osmotic lysis OD700; higher = more signal, called active from +8 up or from −8 down
[5] = osmotic lysis modulators in infected erythrocytes, primary screen, PSAC antagonist project, cell-based, P. falciparum Indochina, OD700, 3 h (AID 1156); details: higher = more signal, called active from +8 up or from −8 down
[6] = PSAC antagonists in infected red cells, primary screen, cell-based, P. falciparum Indochina, OD700, 18 h (AID 1157); details: P. falciparum Indochina infected erythrocytes, osmotic lysis OD700, 18 h; higher = more signal, called active from +8 up or from −8 down
[7] = modulators of S6 phosphorylation in cells, primary screen, cell-based, A549, cytoblot, luminescence, serum-stimulated (AID 1158); details: A549 phospho-S6 cytoblot, 5 h, higher = more signal;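 note: serum-stimulated A549 lung adenocarcinoma cells; signal is phosphorylated S6 detected by cytoblot immunostaining with HRP secondary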
[8] = target: NADPH oxidase 2 (Homo sapiens) (UniProt P04839); experiment: NOX2-dependent H2O2 signal modulators, primary screen, NOX inhibitor project, cell-based, HEK293-NOX2, PMA-stimulated, Amplex Red fluorescence (AID 1159); details: 45 min, higher = more signal, called active from +8 up or from −8 down; note: test concentration not given here
[9] = target: NADPH oxidase 4 (Homo sapiens) (UniProt Q9NPH5); experiment: NOX4-dependent H2O2 signal modulators, primary screen, NOX inhibitor project, cell-based, HEK293-NOX4, tetracycline-induced, Amplex Red fluorescence (AID 1160); details: 45 min, higher = more signal, called active from +8 up or from −8 down
[10] = target: NADPH oxidase 5 (Homo sapiens) (UniProt Q96PH1); experiment: NOX5-dependent H2O2 signal modulators, primary screen, NOX inhibitor project, cell-based, HEK293-NOX5, Amplex Red fluorescence (AID 1161); details: HEK293-NOX5, ionomycin, 45 min, higher = more signal
Sequence of NADPH oxidase 5 (Homo sapiens) (Q96PH1 whole entry, looked up): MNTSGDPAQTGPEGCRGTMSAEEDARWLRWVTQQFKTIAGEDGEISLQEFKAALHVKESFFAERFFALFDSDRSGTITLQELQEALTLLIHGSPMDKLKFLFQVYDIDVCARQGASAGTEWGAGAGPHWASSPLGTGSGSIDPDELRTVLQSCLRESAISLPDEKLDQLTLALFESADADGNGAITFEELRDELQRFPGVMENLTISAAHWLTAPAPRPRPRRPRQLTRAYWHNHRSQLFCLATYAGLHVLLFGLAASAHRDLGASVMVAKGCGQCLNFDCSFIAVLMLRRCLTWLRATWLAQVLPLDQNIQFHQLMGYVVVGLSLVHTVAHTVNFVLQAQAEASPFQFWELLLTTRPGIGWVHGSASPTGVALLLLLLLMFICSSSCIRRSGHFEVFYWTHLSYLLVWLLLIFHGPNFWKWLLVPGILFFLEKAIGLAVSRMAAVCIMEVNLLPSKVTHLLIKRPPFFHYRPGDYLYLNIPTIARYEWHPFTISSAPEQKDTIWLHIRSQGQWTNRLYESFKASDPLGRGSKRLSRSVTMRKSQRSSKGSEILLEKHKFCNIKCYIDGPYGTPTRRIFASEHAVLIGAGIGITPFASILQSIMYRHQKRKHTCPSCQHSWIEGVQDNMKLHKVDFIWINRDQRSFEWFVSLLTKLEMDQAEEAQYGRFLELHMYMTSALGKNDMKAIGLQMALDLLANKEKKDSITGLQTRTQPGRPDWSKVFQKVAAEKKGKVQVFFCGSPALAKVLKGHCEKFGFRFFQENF

Sequence of NADPH oxidase 2 (Homo sapiens) (P04839 whole entry, looked up): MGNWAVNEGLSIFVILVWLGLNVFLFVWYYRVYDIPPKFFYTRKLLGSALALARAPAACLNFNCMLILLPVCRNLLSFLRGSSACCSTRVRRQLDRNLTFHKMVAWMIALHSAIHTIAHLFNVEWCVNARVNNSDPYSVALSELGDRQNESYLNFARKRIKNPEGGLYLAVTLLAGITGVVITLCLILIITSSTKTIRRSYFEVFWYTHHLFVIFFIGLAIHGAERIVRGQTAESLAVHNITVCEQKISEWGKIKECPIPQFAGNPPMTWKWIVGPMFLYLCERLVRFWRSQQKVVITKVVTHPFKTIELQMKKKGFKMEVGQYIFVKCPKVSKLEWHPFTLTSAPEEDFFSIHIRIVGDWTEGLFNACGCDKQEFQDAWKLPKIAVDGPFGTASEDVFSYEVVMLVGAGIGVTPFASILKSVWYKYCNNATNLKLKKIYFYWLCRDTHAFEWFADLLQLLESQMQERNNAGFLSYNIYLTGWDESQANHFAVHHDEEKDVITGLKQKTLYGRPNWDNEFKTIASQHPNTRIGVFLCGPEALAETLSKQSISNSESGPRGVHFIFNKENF
Sequence of NADPH oxidase 4 (Homo sapiens) (Q9NPH5 whole entry, looked up): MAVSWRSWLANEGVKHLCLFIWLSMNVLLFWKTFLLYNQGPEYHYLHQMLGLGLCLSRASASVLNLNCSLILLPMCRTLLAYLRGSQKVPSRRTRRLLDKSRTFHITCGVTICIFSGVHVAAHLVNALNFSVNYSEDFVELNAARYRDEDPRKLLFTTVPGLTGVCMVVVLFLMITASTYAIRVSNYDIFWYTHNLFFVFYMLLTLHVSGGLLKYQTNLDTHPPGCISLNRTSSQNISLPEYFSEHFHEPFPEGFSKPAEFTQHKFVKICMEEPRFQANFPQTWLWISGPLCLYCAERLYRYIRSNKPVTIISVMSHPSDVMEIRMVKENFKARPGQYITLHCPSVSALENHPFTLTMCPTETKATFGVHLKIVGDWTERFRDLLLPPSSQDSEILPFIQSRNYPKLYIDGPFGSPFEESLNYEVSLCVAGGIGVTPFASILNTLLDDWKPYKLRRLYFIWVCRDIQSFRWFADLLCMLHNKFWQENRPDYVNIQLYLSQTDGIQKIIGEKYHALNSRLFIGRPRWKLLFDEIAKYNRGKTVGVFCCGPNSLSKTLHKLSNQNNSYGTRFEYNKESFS

Row | SMILES | z-score [1] | composite z-score [2] | z-score [3] | z-score [4] | z-score [5] | z-score [6] | z-score [7] | z-score [8] | z-score [9] | z-score [10]
1 | CC(C)(C)N1C(=O)[C@H]2[C@H]3[C@H](O)C=CC(=O)[C@@H]3CC[C@H]2C1=O | -0.0926 (inactive) | -0.286 | -0.007 (inactive) | -0.566 (inactive) | -0.562 (inactive) | -0.43 (inactive) | 0.0787 | 0.497 (inactive) | -1.67 (inactive) | -0.47
2 | CCOC(=O)CCN1C(=O)[C@H]2[C@H]3[C@H](O)[C@H](O)CC(=NOCc4ccccc4)[C@H]3CC[C@H]2C1=O | 1.02 (inactive) | 0.914 | 3.06 (inactive) | 0.939 (inactive) | -0.35 (inactive) | 0.451 (inactive) | -0.578 | -0.43 (inactive) | 0.622 (inactive) | 0.279
3 | CON=C[C@@H](NS(=O)(=O)c1ccc(C)cc1)[C@H](C)C=CCC(=O)OC | -1.47 (inactive) | -0.0984 | 0.553 (inactive) | 0.849 (inactive) | -0.459 (inactive) | 0.539 (inactive) | 0.22 | -0.153 (inactive) | -0.345 (inactive) | -0.415
4 | COC(=O)[C@H](C)NC(=O)CCC1CC(OC(=O)NCCc2ccc(F)cc2)CC2(CCCC(COC(=O)NCc3cccc(C(F)(F)F)c3)O2)O1 (stereo not given in full) | 0.419 (inactive) | -0.181 | 9.11 (active) | 0.445 (inactive) | -0.45 (inactive) | 0.125 (inactive) | -0.416 | 1.23 (inactive) | -1.65 (inactive) | -1.14
5 | COc1ccc(O[C@H]2C=C[C@@H](c3ccccc3)O[C@@H]2CON=C(C)CCC(=O)OC[C@H]2O[C@H](c3ccccc3)C=C[C@@H]2Oc2ccc(OC)cc2)cc1 | 0.274 (inactive) | 0.64 | 0.99 (inactive) | 0.328 (inactive) | 0.104 (inactive) | 0.464 (inactive) | -0.661 | -0.2 (inactive) | 0.988 (inactive) | -0.925
6 | CCOC(=O)[C@H](CC(C)C)NC(=O)CCC1CC(OC(=O)NCCc2ccc(F)cc2)CC2(CCCC(COC(=O)NCCc3ccc(Cl)cc3)O2)O1 (stereo not given in full) | -1.29 (inactive) | 0.18 | 2.96 (inactive) | -0.44 (inactive) | 0.235 (inactive) | 0.0264 (inactive) | -0.146 | 0.333 (inactive) | 1.32 (inactive) | 1.33
7 | CC(CCN1CCCCc2nc(C)c(C)cc21)=NO[C@@H](C)c1cn([C@H](CO)Cc2ccccc2)nn1 | 0.72 (inactive) | 0.0618 | 2.04 (inactive) | 0.32 (inactive) | 0.729 (inactive) | 0.367 (inactive) | -0.11 | -2.09 (inactive) | -0.106 (inactive) | -0.199
8 | CCOC(=O)[C@H](CC(C)C)NC(=O)CCC1CC(OC(=O)NCc2cccc3ccccc23)CC2(CCCC(COC(=O)NCCC(C)C)O2)O1 (stereo not given in full) | -0.64 (inactive) | 0.185 | 22.7 (active) | 6.81 (inactive) | -0.861 (inactive) | 0.78 (inactive) | 2.49 | 0.902 (inactive) | 0.777 (inactive) | 0.389
9 | CO[C@H]1COC(=O)CC=C[C@H](C)COC(=O)[C@@H](C)NC(=O)CC=C[C@@H]1C | -0.447 (inactive) | 0.0669 | -0.499 (inactive) | -1.13 (inactive) | 0.475 (inactive) | -2.08 (inactive) | 1.27 | 0.157 (inactive) | 0.148 (inactive) | -0.0359
10 | COC(=O)CC=C[C@@H](C)[C@H](OCc1cccc(-c2ccccc2)c1)C1CCCCC1 | -0.249 (inactive) | -0.289 | 1.56 (inactive) | 1.02 (inactive) | 0.0674 (inactive) | 0.367 (inactive) | -0.484 | -0.491 (inactive) | 0.228 (inactive) | -0.471
11 | CO[C@@H]1C=CCC(=O)N2CCC[C@H]2C(=O)OC[C@@H](C)C(=O)OC[C@H]1C | 1.12 (inactive) | 0.154 | 0.0026 (inactive) | 0.155 (inactive) | 0.335 (inactive) | 0.181 (inactive) | 0.467 | -0.805 (inactive) | 0.766 (inactive) | 0.147
12 | O=C1C[C@@H](O)[C@@H](O)[C@@H]2[C@@H]3C(=O)N(Cc4ccccc4)C(=O)[C@@H]3CC[C@@H]12 | -0.861 (inactive) | -0.0559 | -0.0483 (inactive) | 0.141 (inactive) | 0.0313 (inactive) | -0.014 (inactive) | -0.224 | 1.04 (inactive) | 0.286 (inactive) | -0.0644
13 | COc1ccc(O[C@H]2C=C[C@@H](c3ccccc3)O[C@@H]2CON=C2[C@H]3CCn4c(=O)n(-c5ccccc5)c(=O)n4[C@H]3[C@H](O)[C@@H]3O[C@H]23)cc1 | -0.402 (inactive) | -0.012 | 8.37 (active) | 1.25 (inactive) | 0.671 (inactive) | 0.858 (inactive) | -0.511 | -1.37 (inactive) | -0.132 (inactive) | -0.17
14 | COC(=O)[C@H](C)NC(=O)CCC1CC(OC(=O)NCc2ccc3c(c2)OCO3)CC2(CCCC(COC(=O)NCc3cccc(C(F)(F)F)c3)O2)O1 (stereo not given in full) | -0.39 (inactive) | -0.045 | 0.598 (inactive) | -0.529 (inactive) | 0.262 (inactive) | -0.239 (inactive) | 0.0036 | 1.5 (inactive) | 0.971 (inactive) | 1.15
15 | COC(=O)[C@@H]1CC[C@H](C)[C@@H](c2ccc(C)cc2)N1C(=O)c1ccc(C=NOCC[C@@H]2C=C[C@H](OC(C)=O)[C@@H](COC(C)=O)O2)cc1 | 0.118 (inactive) | -0.111 | 3.09 (inactive) | 0.897 (inactive) | 0.533 (inactive) | 0.858 (inactive) | -0.994 | -1.19 (inactive) | 0.605 (inactive) | -0.134
16 | CCOC(=O)[C@H](CC(C)C)NC(=O)CCC1CC(OC(=O)NCCc2ccc(F)cc2)CC2(CCCC(COC(=O)NCCC(C)C)O2)O1 (stereo not given in full) | -1.14 (inactive) | 0.0451 | 6.28 (inactive) | 0.267 (inactive) | 0.0542 (inactive) | 0.0517 (inactive) | -0.326 | 1.26 (inactive) | -1.27 (inactive) | -0.8
17 | O=C1CCCC=C1C(O)CCOC(c1ccccc1)(c1ccccc1)c1ccccc1 (stereo not given) | -1.03 (inactive) | -0.0969 | 1.52 (inactive) | -0.349 (inactive) | -0.205 (inactive) | -0.217 (inactive) | -0.0632 | 1.69 (inactive) | -1.48 (inactive) | -0.832
18 | CO[C@H]1COC(=O)[C@@H](Cc2ccccc2)NC(=O)[C@@H](C)COC(=O)CCC[C@@H]1C | 0.558 (inactive) | -0.309 | -1.19 (inactive) | -1.66 (inactive) | -0.155 (inactive) | -2.21 (inactive) | 0.781 | -0.785 (inactive) | 0.533 (inactive) | 0.789
19 | Cc1ccc(S(=O)(=O)N[C@H]2COC(=O)CC=C[C@@H](C)COC(=O)CC=C[C@@H]2C)cc1 | 0.142 (inactive) | -0.296 | 0.866 (inactive) | -0.162 (inactive) | -0.424 (inactive) | -0.014 (inactive) | -0.41 | 0.225 (inactive) | 0.684 (inactive) | 0.238
20 | COC(=O)[C@H](C)NC(=O)CCC1CC(OC(=O)NCc2ccc3c(c2)OCO3)CC2(CCCC(COC(=O)NCC(c3ccccc3)c3ccccc3)O2)O1 (stereo not given in full) | 0.246 (inactive) | -0.0969 | 17.6 (active) | 4.8 (inactive) | 1.34 (inactive) | -0.685 (inactive) | 3.66 | -1.25 (inactive) | -1.5 (inactive) | -3.77
21 | O=C(C=Cc1ccc2c(c1)OCO2)c1ccc(F)cc1 | -0.394 (inactive) | 0.0685 | 20.7 (active) | 3.22 (inactive) | -0.0309 (inactive) | 0.47 (inactive) | -0.41 | 1.75 (inactive) | -2 (inactive) | -1.56
22 | CC(C)=CCCC(C)=CCON=C1C[C@@H](O)[C@@H](O)[C@@H]2[C@@H]3C(=O)N(Cc4ccccc4)C(=O)[C@@H]3CC[C@@H]12 | -0.0866 (inactive) | -0.241 | 0.391 (inactive) | 0.239 (inactive) | 0.0336 (inactive) | -0.0646 (inactive) | -0.444 | 0.0415 (inactive) | 0.836 (inactive) | -0.0355
23 | CCOC(=O)[C@H](Cc1ccccc1)NC(=O)CCC1CC(OC(=O)NCc2ccc3c(c2)OCO3)CC2(CCCC(COC(=O)NCCC(C)C)O2)O1 (stereo not given in full) | 0.241 (inactive) | -0.0162 | 25.3 (active) | 11.5 (active) | 1.26 (inactive) | 1.5 (inactive) | 0.274 | 1.3 (inactive) | 0.25 (inactive) | 0.277
24 | O=C(NN=C1C[C@@H](O)[C@@H](O)[C@@H]2[C@@H]3C(=O)N(C4CCCCC4)C(=O)[C@@H]3CC[C@@H]12)OCc1ccccc1 | 0.536 (inactive) | -0.407 | 4.15 (inactive) | 0.586 (inactive) | 0.228 (inactive) | 0.229 (inactive) | -0.146 | -0.457 (inactive) | -0.223 (inactive) | 0.118
25 | CC(C)(C)N1C(=O)[C@H]2[C@H]3[C@H](O)[C@H](O)CC(=O)[C@H]3CC[C@H]2C1=O | -0.714 (inactive) | -0.144 | -0.0882 (inactive) | 0.499 (inactive) | -0.933 (inactive) | 0.183 (inactive) | 1.23 | 1.22 (inactive) | -1.36 (inactive) | 0.0957
26 | CO[C@H](C1CCCCC1)[C@H](C)C=CCC(=O)OCCCc1ccccc1 | 0.101 (inactive) | -0.194 | 1.56 (inactive) | 0.726 (inactive) | -1.17 (inactive) | 0.22 (inactive) | -0.285 | 0.435 (inactive) | -3.56 (inactive) | -2.56
